PubChem BioAssay (NCATS)
Records with an inconclusive call do not appear. The source made the active and inactive calls. Calls come from the whole dose curve; as a rule, active = well fitted curve in the direction sought with a large enough effect; inconclusive = small, poorly fitted or top-dose-only effect, or another doubt; inactive = no such curve, though single readings can be large; an effect the other way counts as inactive or inconclusive.

Tests used:
[1] = tested on: Zika virus NS2B-NS3 protease (linked construct); assay: Primary screen NINDS Rhodamine qHTS for Zika virus inhibitors (AID 1347160); note: nearly all actives have a fitted effect of over 55% in size; note: potency is the fitted concentration of half-maximal effect
Outline: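 Rhodamine110-peptide cleavage (1.5 µM substrate) by 25 nM linked NS2B-NS3 enzyme at pH 8.0 (Tris, Tween 20), after 15 min RT preincubation with compounds; 15-min fluorescence change normalized to controls and Hill-fitted.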

[2] = target: Calcium and integrin-binding protein 1 (Homo sapiens) (UniProt Q99828); assay: Primary qHTS for Identification of Calcium Integrin Binding Protein 1 (CIB1) Competitor (AID 1508620);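 note: GST tagged CIB1 binding a fluorescein labelled alphaIIb integrin peptide tracer; top concentration of the series differs between compounds; % is set by controls: 0 for no effect and ±100 for the full control effect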
Sequence of Calcium and integrin-binding protein 1 (Homo sapiens) (Q99828 whole entry, looked up): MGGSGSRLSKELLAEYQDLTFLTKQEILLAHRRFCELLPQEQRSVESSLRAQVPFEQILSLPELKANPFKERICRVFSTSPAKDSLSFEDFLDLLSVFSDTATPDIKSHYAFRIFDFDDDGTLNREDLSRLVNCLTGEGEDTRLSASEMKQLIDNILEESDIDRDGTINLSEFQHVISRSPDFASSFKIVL
Outline: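 CIB1-GST (1 uM final) and compound incubated 15 min at room temperature before adding FITC-alphaIIb peptide tracer (100 nM final). Competition for binding read by fluorescence polarization (ex 480, em 540) after another 15 min at room temperature.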

[3] = Primary qHTS for inhibitors of nuclear receptor binding SET domain protein 2 (NSD2) in an isogenic RCH-ACV NSD2 p.E1099K mutant (9B) (AID 1645876); note: nearly all actives have a fitted effect of over 70% in size; note: potency is the fitted concentration of half-maximal effect
[4] = target: Glutathione peroxidase 1 (Homo sapiens) (UniProt P07203); assay: Primary qHTS Assay for Inhibitors of Recombinant Selenoprotein Glutathione Peroxidase 1 (GPX1) (AID 1845191); note: nearly all actives have a fitted effect of over 65% in size
Sequence of Glutathione peroxidase 1 (Homo sapiens) (P07203 whole entry, looked up): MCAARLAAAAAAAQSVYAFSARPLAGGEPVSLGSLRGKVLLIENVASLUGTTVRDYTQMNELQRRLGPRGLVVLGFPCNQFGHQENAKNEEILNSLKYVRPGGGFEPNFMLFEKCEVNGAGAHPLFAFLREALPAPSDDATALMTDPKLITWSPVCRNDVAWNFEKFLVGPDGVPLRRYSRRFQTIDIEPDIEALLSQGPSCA
Outline: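 NADPH consumption tracked by fluorescence at 340/450 nm between t=0 and t=15 min, room temperature. Final mix: 10 nM GPX1, 100 nM glutathione reductase, 1 mM GSH, 0.5 mM NADPH, 0.5 mM cumene hydroperoxide, 0.01% BSA; 30 min compound–enzyme preincubation.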

[5] = target: Phospholipid hydroperoxide glutathione peroxidase GPX4 (Homo sapiens) (UniProt P36969); assay: Primary qHTS Assay for Inhibitors of Recombinant Selenoprotein Glutathione Peroxidase 4 (GPX4) (AID 1845192); note: % is set by controls: 0 for no effect and ±100 for the full control effect; nearly all actives have a fitted effect of over 65% in size
Sequence of Phospholipid hydroperoxide glutathione peroxidase GPX4 (Homo sapiens) (P36969 whole entry, looked up): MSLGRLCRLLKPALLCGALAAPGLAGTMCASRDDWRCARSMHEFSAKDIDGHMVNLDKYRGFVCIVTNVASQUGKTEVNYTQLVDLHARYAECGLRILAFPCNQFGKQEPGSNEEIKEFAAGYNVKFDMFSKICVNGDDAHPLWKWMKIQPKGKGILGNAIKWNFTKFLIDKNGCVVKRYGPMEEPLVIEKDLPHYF
Outline: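 NADPH consumption followed by fluorescence at 340/450 nm, t=0 and after 15 min at room temperature. Reaction started with cumene hydroperoxide (0.5 mM final) after 30 min compound–GPX4 preincubation; final 200 nM GPX4, 100 nM GR, 1 mM GSH, 0.5 mM NADPH.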

[6] = target: Luciferin 4-monooxygenase (Photinus pyralis) (UniProt P08659); assay: Primary firefly luciferase (FLuc) qHTS assay for identification of artifact compounds. (AID 1845220); conditions: outcome: dose series up to 54.1 µM unless noted; note: nearly all actives have a fitted effect of over 60% in size
Outline: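 Compounds sat 15 min at room temperature with 10 uM luciferin and 10 uM ATP (pH 7.6 Tris acetate). Firefly luciferase (10 nM final) was then added, and luminescence was read 5 min later. Data normalized to no-enzyme and DMSO controls were Hill-fitted.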

[7] = Primary fluorescence-based thiol-reactive (MSTI) qHTS assay for identification of artifact compounds. (AID 1845221);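 note: thiol-reactive compounds lower the probe fluorescence signal; nearly all actives have a fitted effect of over 65% in size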
Outline: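 Compounds were incubated 1 h at room temperature in the dark with the MSTI probe (4 uM) in PBS pH 7.4, 2% DMSO. Signals were normalized between Acetyl-MSTI and MSTI.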

[8] = tested on: Nanoluciferase (engineered Oplophorus gracilirostris luciferase); assay: Primary Nanoluciferase (NLuc) qHTS assay for identification of artifact compounds. (AID 1845222); note: potency is the fitted concentration of half-maximal effect
Outline: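 Luminescence from secreted NLuc (filtered, 1:55-diluted S16 cell medium) read 5 min after Nano-Glo substrate; compounds preincubated 15 min, RT. Hill fits of inhibition normalized to DMSO and no-enzyme.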

CRL-7250 = normal cell line; assay: Cytotoxic Profiling of Annotated Libraries Using Quantitative High-Throughput Screening (AID 1296008); conditions: Five cell lines viability, CellTiter-Glo ATP luminescence, 48-72 h; max response: hits give low values; note: nearly all actives have a fitted effect of over 60% in size; note: potency is the fitted concentration of half-maximal effect; for max response: % is set by controls: 0 for no effect and ±100 for the full control effect
Outline: (§1)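 Cytotoxicity was measured as CellTiter-Glo ATP luminescence, read after 10 min at room temperature. Compound treatment of the cells lasted 48 or 72 hr at 37 degrees Celsius in a qHTS format.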

HEK293 = assay: as above; conditions: Five cell lines viability, CellTiter-Glo ATP luminescence, 48-72 h; max response: hits give low values
Outline: as §1

HaCat = assay: as above; conditions: Five cell lines viability, CellTiter-Glo ATP luminescence, 48-72 h; max response: hits give low values
Outline: as §1

KB-3-1 = assay: as above; conditions: Five cell lines viability, CellTiter-Glo ATP luminescence, 48-72 h; max response: hits give low values
Outline: as §1

C33A = assay: Primary qHTS to identify gynecologic anti-cancer compounds using libraries of approved drugs and bioactive compounds (AID 1345084); conditions: Gynecologic cancer cell panel viability, ATPlite luminescence, 48 h; series mostly up to 57.5 µM; note: nearly all actives have a fitted effect of over 55% in size; note: potency is the fitted concentration of half-maximal effect
Outline: (§2)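 Luminescence from the ATPlite ATP-monitoring reagent indicates viable cell number; lower signal means cytotoxicity. Cells received compound 16 h after seeding and were exposed for 48 h across five concentrations.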

CASKI = assay: as above; conditions: Gynecologic cancer cell panel viability, ATPlite luminescence, 48 h; series mostly up to 57.5 µM
Outline: as §2

Es-2 = assay: as above; conditions: Gynecologic cancer cell panel viability, ATPlite luminescence, 48 h; series mostly up to 57.5 µM
Outline: as §2

Hek293T = assay: as above; conditions: Gynecologic cancer cell panel viability, ATPlite luminescence, 48 h, control line for the selectivity index; series mostly up to 57.5 µM
Outline: as §2

OV90 = assay: as above; conditions: Gynecologic cancer cell panel viability, ATPlite luminescence, 48 h; series mostly up to 57.5 µM
Outline: as §2

PA-1 = assay: as above; conditions: Gynecologic cancer cell panel viability, ATPlite luminescence, 48 h; series mostly up to 57.5 µM
Outline: as §2

Tov-21-G = assay: as above; conditions: Gynecologic cancer cell panel viability, ATPlite luminescence, 48 h; series mostly up to 57.5 µM
Outline: as §2

Tov112D = assay: as above; conditions: Gynecologic cancer cell panel viability, ATPlite luminescence, 48 h; series mostly up to 57.5 µM
Outline: as §2

CN1C(=O)CN=C(c2ccccc2Cl)c2cc(Cl)ccc21
inactive: Potency [1] | Potency [2] | Potency [3] | Potency [4] | Potency [5] | outcome [6] | Potency [7] | Potency [8] | outcome (CRL-7250) | max response (HEK293) -5.69% | max response (HaCat) 2.59% | max response (KB-3-1) -0.99% | Potency (C33A) | Potency (CASKI) | Potency (Es-2) | Potency (Hek293T) | Potency (OV90) | Potency (PA-1) | Potency (Tov-21-G) | Potency (Tov112D)

C[C@]12CCC(=O)C=C1CC[C@@H]1[C@@H]2[C@@H](O)C[C@]2(C)C(=O)CC[C@@H]12
inactive: Potency [1] | Potency [2] | Potency [3] | Potency [4] | Potency [5] | outcome [6] | Potency [7] | Potency [8] | outcome (CRL-7250) | max response (HEK293) -2.71% | max response (HaCat) -8.66% | max response (KB-3-1) 6.55% | Potency (C33A) | Potency (CASKI) | Potency (Es-2) | Potency (Hek293T) | Potency (OV90) | Potency (PA-1) | Potency (Tov-21-G) | Potency (Tov112D)

COC(=O)[C@]12CCCC(C)(C)C1CCc1cc(C(C)C)c(O)c(O)c12 (stereo partly drawn)
inactive: Potency [2] | Potency [3] | Potency [4] | Potency [5] | outcome [6] | max response (CRL-7250) -0.302% | max response (HEK293) 3.53% | outcome (HaCat) | max response (KB-3-1) -12.9% | Potency (C33A) | Potency (CASKI) | Potency (Es-2) | Potency (Hek293T) | Potency (OV90) | Potency (PA-1) | Potency (Tov-21-G) | Potency (Tov112D)
active: Potency [1] 14.1 µM | Potency [8] 18.6 µM

C[C@@H]1CCC/C=C/[C@H]2C[C@@H](O)C[C@@H]2[C@@H](O)/C=C/C(=O)O1
inactive: Potency [1] | Potency [2] | Potency [5] | Potency [7] | Potency [8]
active: Potency [3] 290 nM | Potency (CRL-7250) 206 nM | Potency (HEK293) 920 nM | Potency (HaCat) 259 nM | Potency (KB-3-1) 146 nM | Potency (C33A) 891 nM | Potency (CASKI) 1.26 µM | Potency (Es-2) 501 nM | Potency (Hek293T) 1 µM | Potency (OV90) 316 nM | Potency (PA-1) 447 nM | Potency (Tov-21-G) 1.12 µM | Potency (Tov112D) 1 µM

COCC(C(=O)OC1CC2CCC(C1)N2C)c1ccccc1 (stereo not drawn)
inactive: Potency [1] | Potency [2] | Potency [3] | Potency [4] | Potency [5] | outcome [6] | Potency [7] | Potency [8] | max response (CRL-7250) -5.38% | max response (HEK293) -0.619% | outcome (HaCat) | outcome (KB-3-1) | Potency (C33A) | Potency (CASKI) | Potency (Es-2) | Potency (Hek293T) | Potency (OV90) | Potency (PA-1) | Potency (Tov-21-G) | Potency (Tov112D)

CS[C@]1(CO)C(=O)N2[C@H]3C(=CC=C[C@@H]3O)C[C@@]2(SC)C(=O)N1C
inactive: Potency [3] | Potency [4] | Potency [5] | outcome [6] | Potency [8] | outcome (CRL-7250) | max response (HEK293) -12.6% | max response (HaCat) 0.502% | outcome (KB-3-1) | Potency (C33A) | Potency (CASKI) | Potency (Es-2) | Potency (Hek293T) | Potency (OV90) | Potency (PA-1) | Potency (Tov-21-G) | Potency (Tov112D)

COC1C=CC23c4cc5c(cc4COC2(O)CN(C)C3C1)OCO5 (stereo not drawn)
inactive: Potency [1] | Potency [2] | Potency [3] | Potency [4] | Potency [5] | outcome [6] | Potency [7] | Potency [8] | max response (CRL-7250) -6.96% | max response (HEK293) -0.372% | outcome (HaCat) | outcome (KB-3-1) | Potency (C33A) | Potency (CASKI) | Potency (Es-2) | Potency (Hek293T) | Potency (OV90) | Potency (Tov-21-G) | Potency (Tov112D)

CC1(C)C(=O)N(c2ccc(C#N)c(C(F)(F)F)c2)C(=O)N1CCCCO
inactive: Potency [1] | Potency [2] | Potency [3] | Potency [4] | Potency [5] | outcome [6] | Potency [7] | Potency [8] | max response (CRL-7250) -11% | max response (HEK293) -15.9% | max response (HaCat) -18.8% | max response (KB-3-1) -3.73% | Potency (C33A) | Potency (CASKI) | Potency (Es-2) | Potency (Hek293T) | Potency (OV90) | Potency (PA-1) | Potency (Tov-21-G) | Potency (Tov112D)

COc1ccc(CN(C(=O)[C@@H](N)Cc2c(C)cc(C(N)=O)cc2C)[C@@H](C)c2ncc(-c3ccccc3)[nH]2)cc1C(=O)O
inactive: Potency [1] | Potency [2] | Potency [3] | Potency [4] | Potency [5] | outcome [6] | Potency [7] | Potency [8] | max response (CRL-7250) -8.53% | max response (HEK293) -8.03% | max response (HaCat) 1.02% | max response (KB-3-1) 2.03% | Potency (C33A) | Potency (CASKI) | Potency (Es-2) | Potency (Hek293T) | Potency (OV90) | Potency (PA-1) | Potency (Tov-21-G) | Potency (Tov112D)
